PubChem BioAssay AID588856 (National Center for Advancing Translational Sciences (NCATS), 2011)
Out of some 410,000 compounds screened, about 3,100 (0.76%) were called active. The call rests on the fitted dose curve; in most records, active means well fitted cell-killing curve with a large enough effect; inactive means no such curve, though single readings can be large or run the other way. The sample as a whole holds a higher share of actives than the screen did.

Assay: qHTS for Inhibitors of TGF-b: Cytotox Counterscreen
Conditions: HepG2 CAGA-GFP viability, ATP luminescence, 18 h; series mostly up to 46.1 µM; activity change, negative = cytotoxicity: at the top concentration
Outline: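 CellTiter-Glo luminescence gave cytotoxicity after 18 hours at 37 degrees C. The cells were HepG2 CAGA-GFP in 1% FBS DMEM, stimulated with 500 pg/mL TGF-beta after compound addition. %Activity was normalised to no-cell wells (complete cell-killing) and DMSO (no toxicity), and curves were fitted and classified.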
Potency means the concentration at half of the fitted maximal effect.

| SMILES | activity change, negative = cytotoxicity | Potency |
| --- | --- | --- |
| CCCn1nc(C(=O)NNC(=O)CCOc2ccccc2OCC)c2ccccc2c1=O | -14.2% (inactive) | – |
| O=C(CC1Nc2ccccc2NC1=O)Nc1ccccc1 (stereo unspecified) | – | 12.6 µM (active) |
| CCCn1c(NCc2ccccc2F)nc2ccccc21 | -15.9% (inactive) | – |
| COc1ccc(CN(C(=O)CSc2nnc(-c3ccc(OC)c(OC)c3)o2)c2ccc(F)cc2)cc1 | -10% (inactive) | – |
| COc1cc2nc(C#Cc3nc4cc(OC)c(OC)cc4[nH]3)[nH]c2cc1OC | -56.3% (inactive) | – |
| O=C(Nc1ccc2oc(-c3ccc(O)c(Br)c3)nc2c1)c1cc2ccccc2o1 | -4.99% (inactive) | – |
| CCS(=O)(=O)c1ncc(N(Cc2ccc(F)cc2)Cc2ccco2)c(C(=O)Nc2cc(C)ccc2C)n1 | -1.85% (inactive) | – |
| O=c1cc(-c2ccccc2)n2c(SCc3ccccc3)nnc2[nH]1 | -7.93% (inactive) | – |
| O=C(/C=C/c1cn(CC(O)CN2CCc3ccccc32)c2ccccc12)c1ccc(Br)cc1 (stereo unspecified) | -36.7% (inactive) | – |
| COc1ccc(C(=O)NCC(c2ccco2)N2CCc3ccccc32)cc1OC (stereo unspecified) | -41.6% (inactive) | – |
| COc1ccc(NC(=O)C(=O)NCc2ccco2)cc1 | 7.02% (inactive) | – |
| COc1ccccc1C(=O)N/C(=C/c1ccco1)C(=O)Nc1ccc(C(=O)O)cc1 | 11.7% (inactive) | – |
| CCc1nc2ccc(C(=O)N(C)CCN(C)C)cn2c1N(CC)CCOC | 5.27% (inactive) | – |
| CCc1nc2ccc(C(=O)Nc3ccc(OC)c(OC)c3)cn2c1N(C)C(=O)c1cccc(OC)c1 | -0.381% (inactive) | – |
| Brc1cccc[n+]1Cc1cccc(C[n+]2ccccc2Br)c1 | -2.89% (inactive) | – |
| CCc1ccc(NC(=O)CN2C(=O)C(c3ccccc3)=NC23CCCCCC3)cc1 | -29.3% (inactive) | – |
| CSc1ccc(CCNC(=O)c2cc(C)nc3c2c(C)nn3-c2cccc(F)c2)cc1 | -6.92% (inactive) | – |
| Cc1ccc(C(=O)CC2(O)C(=O)N(CCc3ccccc3)c3ccc(Br)cc32)cc1 (stereo unspecified) | -109% (inactive) | – |
| CCOc1ccc(C(O)Cn2c(=N)n(CCN3CCCCC3)c3ccccc32)cc1 (stereo unspecified) | -61.2% (inactive) | – |
| COc1cccc(CNCCc2c[nH]c3ccccc23)c1OCc1ccccc1F | – | 17.8 µM (active) |
| CNC(=O)[C@]1(C(F)(F)F)C[C@H](CCc2ccccc2)CCCO1 | -7.33% (inactive) | – |
| CNCCCOc1cc2nc(N3CCCN(C)CC3)nc(NC3CCN(C)CC3)c2cc1OC | 18.3% (inactive) | – |
| Cc1ccc(OCC(=O)Nc2ccc(NC(=O)c3cccs3)cc2)c(C)c1 | – | 1.12 µM (active) |
| COc1cc(NC(=O)CCn2nc(C)cc2C)cc(OC)c1OC | -1.73% (inactive) | – |

| SMILES | activity change, negative = cytotoxicity | Potency |
| --- | --- | --- |
| O=C(CSc1oc(-c2ccc(F)cc2)nc1S(=O)(=O)c1ccc(Br)cc1)NC1CCCCC1 | 2.9% (inactive) | – |
| COc1cccc(CNC(=O)C(=O)NCC(c2cccs2)S(=O)(=O)c2ccccc2)c1 (stereo unspecified) | -3.22% (inactive) | – |
| Cc1c(CN2CCC(CO)(CCOc3ccccc3)CC2)[nH]c2ccc(Cl)cc12 | – | 20 µM (active) |
| COC(=O)c1sc(-c2ccc(C(C)(C)C)cc2)cc1NC(=O)/C=C/C(=O)O | – | 7.08 µM (active) |
| COc1ccc(CNC(=O)C(Cc2ccccc2)n2cccc2)cc1 (stereo unspecified) | 1.79% (inactive) | – |
| COC(=O)Nc1ncc(CN2C(=O)c3ccccc3C2=O)s1 | 11% (inactive) | – |
| Cc1cccc(CN2Cc3cccc4c3[C@H](C=CC4)CC2=S)c1 | -24% (inactive) | – |
| O=C1C[C@@H](c2ccc3ccccc3c2)N1S(=O)(=O)c1ccccc1[N+](=O)[O-] | 3.22% (inactive) | – |
| COc1ccc(-n2c(=O)c3c(c4cc(OC)ccc4n3C)n(Cc3cccc(C)c3)c2=O)cc1 | -0.731% (inactive) | – |
| CCCN1C(=O)C(O)(CC(=O)c2ccc(CC)cc2)c2cc(Br)ccc21 (stereo unspecified) | -103% (inactive) | – |
| CN(C)c1ccc(/C=C/c2sc3ccccc3[n+]2CCCCBr)cc1 | -31.8% (inactive) | – |
| CCCN1CCC(=O)N(C(CSc2ccc(OC)cc2)Cc2ccccc2)CC1 (stereo unspecified) | -31.2% (inactive) | – |
| CCOc1ccc2nc(N(CCCN(C)C)C(=O)c3ccc(C(=O)c4ccccc4)cc3)sc2c1 | – | 15.8 µM (active) |
| O=S1(=O)CCC(NC(=S)SCc2ccccc2Br)C1 (stereo unspecified) | -120% (inactive) | – |
| COc1ccccc1CNC(=O)CCn1c(=O)c2ccccc2n(CC(=O)Nc2cccc(Cl)c2)c1=O | -16.8% (inactive) | – |
| CCOc1ccc(OCC)c(NS(=O)(=O)c2ccc3[nH]c(=O)ccc3c2)c1 | -16% (inactive) | – |
| CCCCc1nn2c(=O)cc(COC(=O)c3cccc(NC(=O)COc4ccccc4)c3)nc2s1 | -3.96% (inactive) | – |
| Nc1c(C(=O)O)cnn1-c1ccccc1 | – | 11.2 µM (active) |
| CCC(C)Cn1c(O)cc2nn(-c3nc4ccccc4s3)c(=O)c-2c1C (stereo unspecified) | -4.55% (inactive) | – |
| CCCOc1ccc(C2c3c(-c4ccccc4O)n[nH]c3C(=O)N2Cc2cccnc2)cc1 (stereo unspecified) | -79% (inactive) | – |
| CC(C)(C)c1ccc(C(=O)Nc2ccc3c(c2)CCCN3C(=O)c2cccs2)cc1 | -44.9% (inactive) | – |
| O=C(CSc1nc(=O)[nH]c2c1CCCC2)Nc1cc(C(F)(F)F)ccc1Cl | -17.4% (inactive) | – |
| CNC[C@H](CC1CCCCC1)NC[C@H](NCCC1CCCC1)[C@H](C)O | – | 15.8 µM (active) |
| COc1ccc(Cl)cc1NC(=O)C(C)Sc1nc2c(c(=O)[nH]1)CCCC2 (stereo unspecified) | -11.4% (inactive) | – |

| SMILES | activity change, negative = cytotoxicity | Potency |
| --- | --- | --- |
| Cc1cc2oc3ccc(NCCC4CCCN4C)cc3c(=O)c2cc1C (stereo unspecified) | – | 10 µM (active) |
| Cc1cccc(OCC(O)CN2CCN(CCN3C(=O)c4cccc5cccc(c45)C3=O)CC2)c1C (stereo unspecified) | – | 12.6 µM (active) |
| Cc1ccc(C=O)cc1Cl | 3.42% (inactive) | – |
| Fc1ccc(Nc2nc(SCc3ccccc3Cl)nc3ccccc23)cc1 | – | 17.8 µM (active) |
| COc1ccccc1NC(=O)C1=C(C)Nc2ncnn2C1c1sccc1C (stereo unspecified) | -2.86% (inactive) | – |
| Oc1cccc2cc(-c3ccncc3)cnc12 | – | 2.82 µM (active) |
| Cc1oc2ncn(CC(C)C)c(=O)c2c1C(=O)N1CCN(c2ccccc2F)CC1 | 3.12% (inactive) | – |
| CN1c2ccc(Cl)cc2-c2nc(SCC(=O)Nc3cc(F)ccc3F)ncc2S1(=O)=O | -5.61% (inactive) | – |
| CSc1nc(Nc2ccc(F)cc2)cc(-c2ccccc2)n1 | -48.3% (inactive) | – |
| O=c1cc2nc(-c3ccccc3)nc(SCCOc3ccc(Cl)cc3)n2[nH]1 | – | inactive |
| CCN(CC)S(=O)(=O)c1ccc(NC(=O)c2cccnc2Cl)c(NC(=O)c2cccnc2Cl)c1 | – | 12.6 µM (active) |
| O=C(Cc1csc(Nc2nc(=S)[nH]c3ccccc23)n1)NCCCN1CCN(c2cccc(Cl)c2)CC1 | -22.2% (inactive) | – |
| CNS(=O)(=O)c1ccc(NC(=O)Nc2ccc3c(c2)OCO3)cc1 | -3.31% (inactive) | – |
| O=C(O)C1CC=CC2CCN(C3CCCCC3)C(=O)C21 (stereo unspecified) | -8.33% (inactive) | – |
| N#C/C(=C\c1ccccc1F)c1nc2ccccc2c(=O)[nH]1 | -15% (inactive) | – |
| CC(=O)Nc1c(C)nn(-c2ccccc2)c1N1CCC(C(=O)Nc2cc(Cl)ccc2C)CC1 | -7.86% (inactive) | – |
| Cc1ccc2c(=O)c(C(=O)c3ccc(Cl)cc3)cn(CC(=O)NC3CCCCC3)c2n1 | 2.27% (inactive) | – |
| NC(N)=N/N=C/c1ccc(OCc2ccc(Cl)cc2Cl)cc1 | – | 14.1 µM (active) |
| COc1ccc(CC(=O)NCc2nnc(SCC(=O)Nc3ncc(C)s3)n2C)cc1 | 2.57% (inactive) | – |
| O=C(CCS(=O)(=O)c1ccccc1)N(Cc1cccnc1)c1nc2c(F)cccc2s1 | – | 7.94 µM (active) |
| COc1ccccc1-c1noc(-c2ccc(NCc3ccccc3)c([N+](=O)[O-])c2)n1 | 3.13% (inactive) | – |
| CC(C)OCCCn1c(SCC(=O)c2ccccc2)nc2c(sc3ccccc32)c1=O | -19.4% (inactive) | – |
| COc1cc(OC)c(C2C=C(C(=O)O)Nc3ncnn32)cc1OC (stereo unspecified) | -5.04% (inactive) | – |
| O=C(O)c1ccc(Cn2c(SCc3ccc(F)cc3)nc3ccncc32)cc1 | -0.167% (inactive) | – |

| SMILES | activity change, negative = cytotoxicity | Potency |
| --- | --- | --- |
| CCOc1ccc(OCC)c(NC(=O)c2cc(C)nc3c2c(C)nn3-c2cccc(Cl)c2C)c1 | -9.94% (inactive) | – |
| CCc1ccc2nc(N(CCCN(C)C)C(=O)c3ccc4c(c3)OCCO4)sc2c1 | – | 11.2 µM (active) |
| CC(C)c1ccc(OCC(=O)N(Cc2ccc(N(C)C)cc2)C2CCS(=O)(=O)C2)cc1 (stereo unspecified) | -10.2% (inactive) | – |
| O=C(CSc1nc(Nc2ccccc2)nc(N2CCOCC2)n1)Nc1cc(Cl)ccc1O | – | 6.31 µM (active) |
| CCCSc1ncc(Cl)c(C(=O)Nc2c(C(=O)Nc3ccccc3)oc3ccccc23)n1 | 0.304% (inactive) | – |
| O=c1[nH]c2cc(Br)ccc2n2cccc12 | 0.445% (inactive) | – |
| CCOCCCNC(=S)Nc1ccc2nc(N3CCN(CC)CC3)cc(C)c2c1 | -13.3% (inactive) | – |
| NC(=O)COc1ccc(/C=N/NC(=O)C2CCCN2S(=O)(=O)c2ccc(Cl)cc2)cc1 (stereo unspecified) | -2.7% (inactive) | – |
| CCOC(=O)c1cnc2sccn2c1=O | -1.63% (inactive) | – |
| CCCOc1ccc(N2CC(C(=O)Nc3ccccn3)CC2=O)cc1 (stereo unspecified) | -3.04% (inactive) | – |
| CCOc1ccc(Nc2nc3c(S(=O)(=O)c4cccc(Cl)c4)nnn3c3ccsc23)cc1 | -14.5% (inactive) | – |
| COc1ccccc1CNS(=O)(=O)c1cc(Br)cc2c1N(C(C)=O)C(C)C2 (stereo unspecified) | -4.39% (inactive) | – |
| COc1ccccc1N1CCN(c2ccc(=O)n(CC(=O)NCc3ccc(OC(C)C)cc3)n2)CC1 | -22.2% (inactive) | – |
| COc1cccc(CNc2nc(NCc3ccccc3OC)nc3ccsc23)c1 | – | 11.2 µM (active) |
| CC(C)S(=O)(=O)c1oc(-c2ccc(F)cc2)nc1S(=O)(=O)c1ccc(F)cc1 | – | 2 µM (active) |
| Cn1nnnc1SCc1cc(=O)[nH]c2ccccc12 | 4.53% (inactive) | – |
| Cc1c(CCO)sc[n+]1CC(=O)c1ccc2ccccc2c1 | -31.7% (inactive) | – |
| Cc1nc2c(OCc3ccc(Cl)cc3Cl)cccn2c1N(C)CC1CC1 | – | 11.2 µM (active) |
| Cc1ccc(C(=O)Nc2ccc(C(=O)O)cc2)cc1S(=O)(=O)Nc1ccccc1 | 3.73% (inactive) | – |
| CC(C)c1nnc(NC(=O)COC(=O)/C=C/c2ccc([N+](=O)[O-])cc2)s1 | 11.7% (inactive) | – |
| c1ccc2[nH]c(-c3nc4ccccc4[nH]3)nc2c1 | – | 10 µM (active) |
| O=C(CSc1nnc(CN2CCCC2)n1-c1ccc(F)cc1)c1ccc2c(c1)OCO2 | -6.43% (inactive) | – |
| CC(C)c1ccc2oc(-c3cc(NC(=O)c4cccs4)ccc3Cl)nc2c1 | -4.59% (inactive) | – |
| O=C(Nc1ccc(F)cc1F)c1ccc2c(=O)n3c(nc2c1)CCCCC3 | -21.1% (inactive) | – |
